Assay results: PubChem BioAssay

test system: not listed separately; experiment: binders of probe aHhip on microarray, primary screen, stem cell growth factor project, biochemical, small-molecule microarray, fluorescence 635/667 (AID 1087); conditions: higher = more signal;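 note: score merges spot fluorescence at 667nm with spot signal to noise ratio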

Q: Which composite z-score does the source give for O=C(O)[C@]1(CCS(=O)(=O)c2ccccc2)N=C(c2ccc(OCCCO)cc2)O[C@@H]1c1ccccc1 here?
A: 0.744

Q: With [N-]=[N+]=NCc1ccccc1C[C@]1(C(=O)NCCN2CCOCC2)COC(c2ccc(OCCCO)cc2)=N1 as the compound, how does the composite z-score read?
A: -0.0645

Q: For CC(C)C[C@@H]1NC(=O)[C@@H]2C[C@H](C(=O)NCc3ccc(F)cc3)[C@H](c3ccc(O)cc3)N2C1=O, which composite z-score is on record?
A: -0.201

Q: With C=CCNC(=O)[C@H]1[C@@H]2C(=O)O[C@@H](c3ccccc3)[C@@H](c3ccccc3)N2[C@@H](c2ccc(O)cc2)[C@]12C(=O)N(C(=O)OCCOC)c1ccc(C#CC3(O)CCCCCC3)cc12 as the compound, how does the composite z-score read?
A: 0.142

Q: For COCCOC(=O)N1C(=O)[C@@]2(c3cc(C#CCC(C(=O)OC)C(=O)OC)ccc31)[C@H](C(=O)N1CCCCCCC1)[C@H]1C(=O)O[C@H](c3ccccc3)[C@H](c3ccccc3)N1[C@@H]2c1ccc(O)cc1, which composite z-score is on record?
A: 0.801

Q: Which composite z-score does the source give for O=[N+]([O-])c1ccc(C[n+]2ccc(-c3ccc(CO)cc3)cc2)o1 here?
A: 0.0373

Q: With CN1C(=O)C2C=CC(C(O)COCc3ccccc3)N(Nc3ccccc3)C2C1=O (stereo not given) as the compound, how does the composite z-score read?
A: -0.166

Q: Which composite z-score does the source give for COC(=O)[C@@]1(Cc2ccc(OC)cc2)[C@H]2c3cc(C(=O)N4CCCC4)n(CCc4ccc(O)c(OC)c4)c3C[C@H]2CN1C(=O)c1ccccc1 here?
A: 0.167

Q: For C=C(CCCC)/C(=C/C[C@H](OC(=O)c1ccncc1)c1ccc(CO)o1)c1cc(C(=O)OC)ccc1OC, which composite z-score is on record?
A: 0.0722

Q: With C[C@@H]1ON(c2ccccc2)[C@H](c2ccccc2)[C@H]1C(=O)N1C(=O)OC[C@H]1Cc1ccccc1 as the compound, how does the composite z-score read?
A: 0.0574

test system: PRMT1 (protein arginine N-methyltransferase 1); experiment: PRMT1 binders on small-molecule microarrays, primary screen, biochemical, small-molecule microarray, 635 nm fluorescence (AID 1088); conditions: small-molecule microarray binding, higher = more signal;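 note: binding of Prmt1 protein to compounds spotted on small-molecule microarray slides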

Q: For COC(=O)c1ccc(OC)c(/C=C\CC(CCc2ccccc2)OC(C)=O)c1 (stereo not given), which composite z-score is on record?
A: -0.0961

Q: Which composite z-score does the source give for C[N+](C)(C)CCCC[C@@H]1NC(=O)[C@H]2C[C@@H](C(=O)NCCCCCCN)[C@@H](c3cccc(OCCO)c3)N2C1=O here?
A: 1.54

Q: For C/C=C/[C@@H](CCn1cc([C@H](O)c2ccccc2)nn1)[Si](C)(C)c1ccc(OC)cc1, which composite z-score is on record?
A: 1.03

Q: Which composite z-score does the source give for CCCCCCCCCCC(O)C1C=CC2C(=O)NC(=O)C2N1Nc1ccccn1 (stereo not given) here?
A: -0.19

Q: With COC(=O)[C@@]1(Cc2ccc(F)cc2)[C@H]2c3cc(C(=O)N(C)C)n(CCSCCO)c3C[C@H]2CN1C(=O)c1ccccc1 as the compound, how does the composite z-score read?
A: 0.0793

Q: Which composite z-score does the source give for CC1CC/C=C\[C@H]2OC34C=CCN(Cc5ccccc5)C(=O)[C@H]3N(CCO)C(=O)[C@@H]4C2C(=O)O1 (stereo not given in full) here?
A: 0.205

Q: For C=C(COC)C(=O)CC[C@H](OC(=O)c1ccccc1-c1ccccc1C(=O)O)c1ccc(OCCO)cc1, which composite z-score is on record?
A: 1.55

Q: For C=CCC(OC(C)=O)[C@@H]1[C@@H](N(Cc2cc3ccccc3o2)C(=O)Cc2ccc(OC)cc2)c2cc(OCCCO)ccc2N1C(=O)c1ccc(-c2ccccc2)cc1 (stereo not given in full), which composite z-score is on record?
A: -0.427

Q: For CC1CC/C=C\[C@H]2OC34C=CCN(c5ccc(Cl)cc5)C(=O)[C@H]3N(C(CO)C(C)C)C(=O)[C@]4(C)C2C(=O)O1 (stereo not given in full), which composite z-score is on record?
A: -0.538

Q: Which composite z-score does the source give for O=C1O[C@@H](c2ccccc2)[C@@H](c2ccccc2)N2[C@@H](c3ccc(O)cc3)[C@]3(C(=O)Nc4ccc(C#CC5(O)CCCCCC5)cc43)[C@@H](C(=O)N3CCN(c4ncccn4)CC3)[C@H]12 here?
A: 1.34

Q: For CC[C@@H]1[C@@H]2C3C(=O)N(CC)C(=O)C3CC(=O)[C@@H]2[C@H](c2ccc(C)cc2)N1S(=O)(=O)c1ccc(C)cc1 (stereo not given in full), which composite z-score is on record?
A: 1.29

Q: For COCCOC(=O)N1C(=O)[C@@]2(c3cc(C#CCCO)ccc31)[C@H](C(=O)NC[C@H](O)c1ccccc1)[C@H]1C(=O)O[C@H](c3ccccc3)[C@H](c3ccccc3)N1[C@@H]2c1ccccc1OCCO, which composite z-score is on record?
A: 1.53

Q: Which composite z-score does the source give for C=CCOC(=O)[C@@H]1[C@H]2C(=O)O[C@H](c3ccccc3)[C@H](c3ccccc3)N2[C@H](c2ccc(OCCOC(=O)[C@@H]3C[C@@H]4C(=O)N[C@@H](CCCCNC(C)=O)C(=O)N4[C@@H]3c3ccc(O)cc3)cc2)[C@@]12C(=O)Nc1ccc(I)cc12 here?
A: 1.54

Q: Which composite z-score does the source give for CC(C)CCC[C@@H](C)[C@H]1CC[C@@]2(C)C3=C(CC[C@]12C)[C@@]1(C)CC[C@H](OC(=O)c2ccc(N)cc2)C(C)(C)C1CC3 (stereo not given in full) here?
A: 0.68

Q: Which composite z-score does the source give for CCCN1C(=O)[C@@H]2Cc3c([nH]c4ccccc34)[C@@H](c3cccc(O)c3)N2C1=O here?
A: 0.213

Q: Which composite z-score does the source give for C=CCN1C(=O)[C@@]2(O[C@@H](CCn3cc([C@H](O)c4ccccc4)nn3)[C@H]([Si](C)(C)c3ccc(OC)cc3)[C@H]2C)c2cc(NC(=O)c3ccc(OC)cc3)ccc21 here?
A: 0.948

Q: With COc1ccc([Si](C)(C)[C@@H]2[C@@H](CC(=O)N(CCO)Cc3ccccc3)O[C@]3(C(=O)N(Cc4ccc(N5CCOC5=O)cc4)c4ccccc43)[C@H]2C)cc1 as the compound, how does the composite z-score read?
A: 1.44

Q: Which composite z-score does the source give for COCCOC(=O)N1C(=O)[C@@]2(c3cc(C#Cc4ccc(OC)cc4)ccc31)[C@H](C(=O)N1CCc3cc(OC)c(OC)cc3C1)[C@H]1C(=O)O[C@H](c3ccccc3)[C@H](c3ccccc3)N1[C@@H]2c1ccc(O)cc1 here?
A: 1.55

Q: With CC(C)CNC(=O)[C@@]1(C)c2ccccc2C(=O)N(Cc2ccccc2)[C@H]1c1ccc(CO)cc1 as the compound, how does the composite z-score read?
A: -0.579

Q: For COc1ccccc1CN1C(=O)c2ccccc2[C@](Cc2ccccc2I)(C(=O)NCCN2CCOCC2)[C@@H]1c1ccc(CO)cc1, which composite z-score is on record?
A: 1.54

Q: For CCCCCCC#C[Si](O[C@H](c1ccccc1)c1cn(Cc2cccc(Cl)c2)nn1)(C(C)C)C(C)C, which composite z-score is on record?
A: 1

Q: Which composite z-score does the source give for COc1ccc([Si](C)(C)[C@@H]2[C@@H](CCO)O[C@]3(C(=O)N(Cc4ccccc4)c4ccc(N5CCCCC5=O)cc43)[C@H]2C)cc1 here?
A: 1.56

Q: For COC(=O)[C@@]1(Cc2ccc(F)cc2)[C@@H]2[C@@H](CC(=O)[C@H]2CC(=O)C(=O)N2CCCC2)CN1C(=O)c1ccccc1, which composite z-score is on record?
A: 1.27

Q: Which composite z-score does the source give for COCCOC(=O)N1C(=O)[C@@]2(c3cc(C#CCCO)ccc31)[C@H](c1ccc(OCCO)cc1)N1[C@H](c3ccccc3)[C@H](c3ccccc3)OC(=O)[C@H]1[C@@H]2C(=O)N1CCc2cc(OC)c(OC)cc2C1 here?
A: 1.55

Q: With C=CC[C@]1(C(=O)NCC(O)CO)N=C(c2ccc(OCCCO)cc2)O[C@H]1c1ccccc1N=[N+]=[N-] (stereo not given in full) as the compound, how does the composite z-score read?
A: 1.03

Q: Which composite z-score does the source give for O=C(O)[C@]1(CCS(=O)(=O)c2ccccc2)N=C(c2ccc(OCCCO)cc2)O[C@@H]1c1ccccc1 here?
A: 0.464

Q: For [N-]=[N+]=NCc1ccccc1C[C@]1(C(=O)NCCN2CCOCC2)COC(c2ccc(OCCCO)cc2)=N1, which composite z-score is on record?
A: 1.55

Q: Which composite z-score does the source give for CC(C)C[C@@H]1NC(=O)[C@@H]2C[C@H](C(=O)NCc3ccc(F)cc3)[C@H](c3ccc(O)cc3)N2C1=O here?
A: 1.43

Q: Which composite z-score does the source give for C=CCNC(=O)[C@H]1[C@@H]2C(=O)O[C@@H](c3ccccc3)[C@@H](c3ccccc3)N2[C@@H](c2ccc(O)cc2)[C@]12C(=O)N(C(=O)OCCOC)c1ccc(C#CC3(O)CCCCCC3)cc12 here?
A: 1.55

Q: Which composite z-score does the source give for COCCOC(=O)N1C(=O)[C@@]2(c3cc(C#CCC(C(=O)OC)C(=O)OC)ccc31)[C@H](C(=O)N1CCCCCCC1)[C@H]1C(=O)O[C@H](c3ccccc3)[C@H](c3ccccc3)N1[C@@H]2c1ccc(O)cc1 here?
A: 1.49

Q: For O=[N+]([O-])c1ccc(C[n+]2ccc(-c3ccc(CO)cc3)cc2)o1, which composite z-score is on record?
A: 1.47

Q: Which composite z-score does the source give for CN1C(=O)C2C=CC(C(O)COCc3ccccc3)N(Nc3ccccc3)C2C1=O (stereo not given) here?
A: 0.691

Q: Which composite z-score does the source give for COC(=O)[C@@]1(Cc2ccc(OC)cc2)[C@H]2c3cc(C(=O)N4CCCC4)n(CCc4ccc(O)c(OC)c4)c3C[C@H]2CN1C(=O)c1ccccc1 here?
A: -1.53

Q: Which composite z-score does the source give for C=C(CCCC)/C(=C/C[C@H](OC(=O)c1ccncc1)c1ccc(CO)o1)c1cc(C(=O)OC)ccc1OC here?
A: 1.56

Q: For C[C@@H]1ON(c2ccccc2)[C@H](c2ccccc2)[C@H]1C(=O)N1C(=O)OC[C@H]1Cc1ccccc1, which composite z-score is on record?
A: 1.3
